This is an account of results in PubChem BioAssay (EPA / NIEHS).

The source made the active and inactive calls. Rule for the calls: active = hit-call score of the fitted dose curve at least 0.9, where 1 is the maximum; inactive = score below 0.9.

The assay in a line: ATG_E_Box_CIS: Attagene CIS-FACTORIAL HepG2 Assay for human Enhancer Box (E-box) (AID 2282936). Particulars: HepG2 E-box cis-reporter transcription, actives raise or lower the signal. The protocol:
ATG_CIS is a cell-based, multiplexed-readout assay that uses HepG2, a human liver cell line, with measurements taken at 24 hours after chemical dosing in a 24-well plate.ATG_E_Box_CIS is one of 52 assay component(s) measured or calculated from the ATG_CIS assay. It is designed to make measurements of mRNA induction, a form of inducible reporter, as detected with fluorescence intensity signals by Reverse transcription polymerase chain reaction (RT-PCR) and Capillary electrophoresis technology.Data from the assay component ATG_E_Box_CIS was analyzed into 1 assay endpoint. This assay endpoint, ATG_E_Box_CIS, was analyzed with bidirectional fitting relative to DMSO as the negative control and baseline of activity. Using a type of inducible reporter, measures of mRNA for gain or loss-of-signal activity can be used to understand the reporter gene at the transcription factor-level as they relate to the gene USF1. Furthermore, this assay endpoint can be referred to as a primary readout, because this assay has produced multiple assay endpoints where this one serves a reporter gene function. To generalize the intended target to other relatable targets, this assay endpoint is annotated to the dna binding intended target family, where the subfamily is basic helix-loop-helix protein.
Human liver HepG2 cells are transiently transfected with multiple reporter transcription units (MRTUs) in 6-well plates using FuGene 6 reagent (Roche; 3 ml FuGene/1 mg DNA). The MRTU constructs are regulated by a cis-regulating element (promoter). […] A major difference between the CIS and TRANS system is that in CIS activities of endogenous TFs are measured, whereas the TRANS assay evaluates changes in activities of exogenous, chimeric NR-Gal4 proteins. […] At the end of 24 hour incubation, total RNA was isolated using TriZol reagent (Invitrogen). The isolated RNA is then reverse-transcribed using oligo(dT) primer and Mo-MLV reverse transcriptase (Invitrogen) with DNAse I (Ambion) treatment for 30 min. The one-tenth of the produced cDNA was amplified by PCR using Taq DNA polymerase (Invitrogen) and two reporter sequence-specific primers. The PCR products were fluorescently labeled by primer extension with 6-arboxyfluorescein (6-FAM) 5'-labeled reporter sequence-specific primer (2 min at 95 C, 20 s at 68 C and 10 min at 72 C) and these products were digested with 5U of HpaI (New England Biolabs) for 2h at 37 C. The fragments were purified using Qiaquick PCR columns (Qiagen), analyzed on an ABI 3130xL genetic analyzer (Applied Biosystems) with peak positions identified by using a set of X-rhodamine (ROX)-labeled MapMarker1000 molecular weight standards (BioVentures). The raw capillary electrophoresis data was processed using Attagraph software (Attagene).
On to `OC[C@@H](O)[C@H](O)[C@@H](O)[C@@H](O)CO`, for which the outcome was inactive. The AC50 is the concentration at which the activity in the assay is half-maximal. As for `C[C@H](CCC(=O)O)[C@H]1CC[C@H]2[C@@H]3CC[C@@H]4C[C@H](O)CC[C@]4(C)[C@H]3CC[C@]12C`, the AC50 is 64.2 µM (active). Turning to `C=CCOC(=O)/C=C\C(=O)OCC=C`, the result was inactive.

In the case of `COc1cc(OC)c2ccc(=O)oc2c1`, the result was inactive. In the case of `CCC(C)(C)C1CCC(OC)CC1` (stereo not given), the result was inactive. Same read-out and setting: then `Nc1ccc(N)c([N+](=O)[O-])c1`, with “inactive”; and `C=CC(C)CCCC(C)(C)O` (stereo not given), with “inactive”; and `C=CCCCCCCCCC(=O)OCC`, with “inactive”. Take `CC(C)Cc1ccc(C(C)C(=O)O)cc1` (stereo not given): the outcome was inactive. Same read-out and setting: then `CCCC1CCOC(C)S1` (stereo not given), with “inactive”; and `S=c1[nH][nH]c(=S)s1`, with “inactive”; and `CC(C)Cc1ccccc1`, with “inactive”. Same read-out and setting: then `C=C(C)CCCC(C)CCO` (stereo not given), with “inactive”; and `CC=CC(=O)C1=C(C)C=CCC1(C)C`, with “inactive”; and `Brc1cc(Br)cc(Br)c1`, with “inactive”. Still for that read-out and setting: then `CC(O)CNCC(C)O` (stereo not given), with “inactive”; and `CN(C)CCC=C1c2ccccc2CCc2ccccc21`, with “inactive”.

For `c1coc(CNc2ncnc3nc[nH]c23)c1`, the result was inactive. The same measure, in the same setting: next, `CC(=O)C1C(=O)C=C(C)OC1=O` (stereo not given): “inactive”. Same read-out and setting: next, `CCCCCCCCCOS(=O)(=O)O`: “inactive”; `CC1(C)CC(=O)CC(C)(C)N1`: “inactive”.

As for `CCCCCCCCCCCCS`, the result was inactive. Consider `CCC(CC)CO`, for which the outcome was inactive. On the same count and under the same terms, then `C=C1CC[C@H]2O[C@]2(C)CC[C@@H]2[C@@H]1CC2(C)C`, with “inactive”; and `NCCN1CCNCC1`, with “inactive”; and `CC/C=C\C#N`, with “inactive”. On the same count and under the same terms, next, `CCCCCCCCCO`: “inactive”; `CC(O)CN` (stereo not given): “inactive”. Same read-out and setting: then `CC(=O)c1ccc2ccccc2c1`, with “inactive”; and `CC(C)=CCCC(C)=CC(=O)O`, with “inactive”; and `O=C1CCCCCCCCCCCC(=O)OCCO1`, with “inactive”.

In the case of `CC(=O)OCC=C(C)CCC=C(C)CCC=C(C)C`, the result was inactive. Same read-out and setting: next, `CCCCCCCCOS(=O)(=O)O`: “inactive”; `CCC(C)(CCCC(C)C)OC(C)=O` (stereo not given): “inactive”.

For the compound `COC(=O)C(C)Oc1ccc(Oc2ncc(C(F)(F)F)cc2Cl)cc1` (stereo not given), the AC50 was 180 µM (active).

For the compound `O=C(O)CS`, the outcome was inactive. Still for that read-out and setting: then `CC(=N[Si](C)(C)C)O[Si](C)(C)C`, with “inactive”.

In the case of `O=c1cc(-c2ccc(O)cc2)oc2cc(O)cc(O)c12`, the outcome was inactive.

For `CCCOC(=O)CC`, the result was inactive.

With `COc1ccc(OC)cc1`, the outcome was inactive.
